Measured values published in PubChem BioAssay (Tox21).
Records with an inconclusive call do not appear. Entries that show only a call come without a potency. More than one record can exist for a structure, and the calls need not agree. Activity calls are given as the source filed them. Unless noted, the call rests on the fitted dose curve; in most records, active means well fitted curve in the direction sought with a large enough effect in the repeat runs; inconclusive means weak or mixed curves; inactive means no such curve, though single readings can be large; an effect the other way counts as inactive or inconclusive.

Tests used:
[1] = qHTS assay to identify small molecule agonists of the vitamin D receptor (VDR) signaling pathway - cell viability counter screen (AID 743224); further: nearly all actives have a fitted effect of over 50% in size; further: potency means the concentration at half of the fitted maximal effect
Procedure, shortened: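 Plated VDR-bla cells (4 h, 37C) received compound, incubated 16 h, then LiveBLAzer substrate 2 h RT; CellTiter-Glo added afterwards, luminescence read at 30 min.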

[2] = qHTS assay to identify small molecule antagonists of the vitamin D receptor (VDR) signaling pathway - cell viability counter screen (AID 743225); further: nearly all actives have a fitted effect of over 50% in size; further: potency means the concentration at half of the fitted maximal effect
Procedure, shortened: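 Luminescent cell viability (CellTiter-Glo) in VDR-bla HEK 293T cells after 16 h compound exposure at 37C in the presence of 3 nM final 1-alpha,25-dihydroxy vitamin D3.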

[3] = qHTS assay to identify small molecule agonists of the NFkB signaling pathway (AID 1159509; active means well fitted curve in the direction sought with a large enough effect in the signal ratio in the repeat runs, not every such curve was filed as active; the % refers to the signal ratio; further: series mostly up to about 61 µM)
Procedure, shortened: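 NFkB-bla ME-180 cells carry a beta-lactamase reporter under an NF-kB response element. They were plated overnight, then exposed to compounds for 5 h at 37 C. Read-out is LiveBLAzer FRET after 1.5 hr at room temperature (405 nm excitation; 460/530 nm emission).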

[4] = qHTS assay to identify small molecule agonists of the NFkB signaling pathway - cell viability counter screen (AID 1159515; calls by dose curve; further: series mostly up to about 61 µM; nearly all actives have a fitted effect of over 55% in size)
Procedure, shortened: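 Using the same wells as the NFkB reporter read, ME-180 NFkB-bla cells given compounds for 5 hr were assessed for viability via CellTiter-Glo, with luminescence taken after a 30 min room-temperature incubation.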

[5] = qHTS assay to identify small molecule agonists of the endoplasmic reticulum stress response signaling pathway (AID 1159516; active means well fitted activation curve with a large enough effect in the signal ratio in the repeat runs, not every such curve was filed as active; the % refers to the signal ratio)
Procedure, shortened: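 An ESRE-bla HeLa cell assay: compounds were pin-transferred from DMSO onto overnight-plated cells and left 5 hr at 37 C. Substrate was then loaded for 2 hr at room temperature before reading fluorescence at 460 nm and 530 nm.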

[6] = qHTS assay to identify small molecule antagonists of the retinoid-related orphan receptor gamma (ROR-gamma) signaling pathway - cell viability counter screen (AID 1159520); further: nearly all actives have a fitted effect of over 50% in size
Procedure, shortened: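 Tet-on ROR gamma CHO cells (1,000/well) were plated 4 hr, given compounds in DMSO for 2 hr at 37 C, then induced with 1 uM final doxycycline for 16 hr. Viability was read as ATP by CellTiter-Glo luminescence after 30 min.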

[7] = biological target: Nuclear receptor ROR-gamma (Homo sapiens) (UniProt P51449); assay: qHTS assay to identify small molecule antagonists of the retinoid-related orphan receptor gamma (ROR-gamma) signaling pathway (AID 1159521; further: nearly all actives have a fitted effect of over 50% in size; further: potency means the concentration at half of the fitted maximal effect)
Procedure, shortened: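 CHO cells expressing RORγ under a TET-on promoter, luciferase under RORE control. Dox 1 uM final, 16 h; compounds added 2 h prior. Luminescence decrease measured.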

[8] = qHTS assay to identify small molecule agonists of the AP-1 signaling pathway (AID 1159526; calls by dose curve)
[9] = qHTS assay to identify small molecule agonists of the RXR signaling pathway - cell viability counter screen (AID 1159529); further: nearly all actives have a fitted effect of over 50% in size; further: potency means the concentration at half of the fitted maximal effect
Procedure, shortened: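 Same-well viability check after the LiveBLAzer FRET read: CellTiter-Glo added, luminescence measured after 30 min at room temperature. Reporter HEK 293T cells had been treated with compounds for 16 hr following a 5 hr preincubation.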

[10] = qHTS assay to identify small molecule antagonists of the retinoid acid receptor (RAR) signaling pathway - cell viability counter screen (AID 1159551); further: nearly all actives have a fitted effect of over 35% in size
Procedure, shortened: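 Retinol-stimulated (1 uM final) C3RL4 cells, compound 6 h, 37 C; readout CellTiter-Glo luminescence (ATP) after 30 min RT incubation.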

[11] = qHTS assay to identify small molecule antagonists of the retinoic acid receptor (RAR) signaling pathway (AID 1159552; further: nearly all actives have a fitted effect of over 50% in size)
Procedure, shortened: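 Readout: luciferase luminescence, 30 min post-reagent at RT. Setup: C3RL4 RARE reporter cells, compounds plus retinol 1 uM final, 6 hr incubation at 37 C and 5% CO2.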

[12] = qHTS assay to identify small molecule agonists of the retinoic acid receptor (RAR) signaling pathway (AID 1159553)
Procedure, shortened: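 Reporter readout comes from luciferase under RARE control in C3RL4 cells; compound exposure lasts 6 hr at 37 C in 5% CO2, and luminescence is recorded following a 30 min room-temperature incubation with reagent.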

[13] = qHTS assay to identify small molecule agonists of the endoplasmic reticulum stress response signaling pathway - cell viability counter screen (AID 1159517; calls by dose curve)
Procedure, shortened: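 CellTiter-Glo was added to wells already read for beta-lactamase FRET, and luminescence was recorded 30 min later. Cells: ESRE-bla HeLa, 1,500 per well, compound exposure 5 hr at 37 C.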

[14] = qHTS assay to identify small molecule agonists of the AP-1 signaling pathway - cell viability counter screen (AID 1159525; calls by dose curve; further: nearly all actives have a fitted effect of over 55% in size)
Procedure, shortened: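 ME-180 AP-1-bla, 2500 cells/well, Opti-MEM + 0.5% dialyzed FBS; overnight 37 °C; cpd 15-pt titration, 5 h 37 °C; CellTiter-Glo 30 min RT; luminescence read; normalised to TOAB and DMSO controls.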

[15] = biological target: Retinoic acid receptor RXR-alpha (Homo sapiens) (UniProt P19793); assay: qHTS assay to identify small molecule agonists of the RXR signaling pathway (AID 1159527; calls by dose curve; further: nearly all actives have a fitted effect of over 35% in size)
Procedure, shortened: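 Beta-lactamase reporter assay, agonist format. Engineered HEK 293T line, charcoal-stripped FBS at 2%, overnight (16 hr) exposure, fluorescence at 460 and 530 nm after 405 nm excitation.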

Sequence of Retinoic acid receptor RXR-alpha (Homo sapiens) (P19793 whole entry, looked up): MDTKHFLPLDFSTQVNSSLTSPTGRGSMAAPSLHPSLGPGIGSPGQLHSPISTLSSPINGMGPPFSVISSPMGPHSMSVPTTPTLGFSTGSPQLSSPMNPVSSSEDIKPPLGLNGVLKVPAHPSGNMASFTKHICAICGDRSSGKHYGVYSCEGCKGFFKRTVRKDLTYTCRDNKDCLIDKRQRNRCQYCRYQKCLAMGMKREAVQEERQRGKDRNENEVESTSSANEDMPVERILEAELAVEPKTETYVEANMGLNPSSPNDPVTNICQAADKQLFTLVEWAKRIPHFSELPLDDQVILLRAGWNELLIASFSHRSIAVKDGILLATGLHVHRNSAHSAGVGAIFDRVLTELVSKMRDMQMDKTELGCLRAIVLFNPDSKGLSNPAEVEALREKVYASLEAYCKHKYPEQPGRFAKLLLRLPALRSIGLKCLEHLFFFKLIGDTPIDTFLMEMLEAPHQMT

| Structure (SMILES) | Potency [1] | Potency [2] | outcome [3] | Potency [4] | outcome [5] | Potency [6] | Potency [7] | outcome [8] | Potency [9] | Potency [10] | Potency [11] | Potency [12] | Potency [13] | Potency [14] | Potency [15] |
| --- | --- | --- | --- | --- | --- | --- | --- | --- | --- | --- | --- | --- | --- | --- | --- |
| O=C1CN=C(c2ccccc2)c2cc(Cl)ccc2N1CC1CC1 | inactive | inactive | inactive | inactive | inactive | inactive | inactive | inactive | inactive | inactive | inactive | inactive |  |  |  |
| CCOc1nc(F)cc2nc(S(=O)(=O)Nc3c(Cl)cccc3Cl)nn12 | inactive | inactive | inactive | inactive | inactive |  |  | inactive | inactive | inactive |  |  | inactive | inactive |  |
| Nc1nc(N)nc(N)n1 | inactive | inactive | inactive | inactive | inactive | inactive | inactive | inactive | inactive | inactive | inactive | inactive |  | inactive | inactive |
| CC(C)O.CC(C)O.OCCN(CCO)CCO.OCCN(CCO)CCO.[Ti] | inactive |  | inactive | inactive | inactive |  |  |  | inactive | inactive | inactive | inactive | inactive | inactive | inactive |
| CCCC(=O)Cl | inactive | inactive | inactive | inactive | inactive |  | inactive | inactive | inactive | inactive | inactive | inactive |  | inactive |  |
| COC(=O)c1cncn1C(C)c1ccccc1 (stereo not drawn) | inactive | inactive | inactive | inactive | inactive | inactive | inactive | inactive |  | inactive | inactive |  |  | inactive | inactive |
| C[C@]12CC[C@H]3[C@@H](CCC4=CC(=O)CC[C@@H]43)[C@@H]1CC[C@@H]2OC(=O)CCC1CCCCC1 | inactive | inactive | inactive | inactive | inactive | inactive |  | inactive | inactive | inactive |  | inactive | inactive |  |  |
| Brc1ccc(Oc2ccccc2)cc1 | inactive | inactive | inactive | inactive | inactive | inactive | 55.8 µM (active) and inactive | inactive | 31.7 µM (active) and inactive | inactive |  |  |  | inactive | inactive |
| ClCCCCBr | inactive | inactive | inactive | inactive | inactive | inactive | inactive | inactive | inactive | inactive | inactive |  |  |  | inactive |
| COC(C)(C)CCC[C@H](C)C/C=C/C(C)=C/C(=O)OC(C)C |  |  | inactive | inactive | inactive |  | inactive | inactive | inactive | inactive | inactive | inactive |  | inactive |  |
| C=CC(C)=O | inactive | inactive | inactive | inactive | inactive | inactive |  | inactive | inactive | inactive |  |  |  | inactive | inactive |
| Sc1ccccc1Cl | inactive | inactive | inactive | inactive | inactive | inactive | inactive | inactive | inactive | inactive | inactive | inactive |  | inactive | inactive |
| CCCCNP(N)(N)=S | inactive | inactive | inactive | inactive | inactive | inactive |  |  | inactive | inactive |  |  | inactive | inactive | inactive |
| CCCCC(O)(Cn1cncn1)c1ccc(Cl)cc1Cl (stereo not drawn) | 48.9 µM (active) | 54.9 µM (active) | inactive | inactive | inactive |  | 54.4 µM (active) |  | 54.9 µM (active) |  |  |  | inactive |  |  |
| CN1[C@@H]2CC[C@H]1CC(OC(=O)c1cc(Cl)cc(Cl)c1)C2 (stereo partly drawn) | inactive | inactive | inactive | inactive | inactive | inactive |  | inactive | 3.79 µM (active) | inactive | inactive | inactive | inactive |  |  |
| CCCCCC[N+](=O)[O-] | inactive | inactive | inactive | inactive | inactive | inactive |  | inactive | inactive | inactive |  |  |  | inactive | inactive |
| ClCc1cccc(Cl)c1 | inactive | inactive | inactive | inactive | inactive |  |  | inactive | inactive | inactive | inactive | inactive | inactive |  | inactive |
| CC1CC(CC2CCC(N)C(C)C2)CCC1N (stereo not drawn) | inactive |  | inactive | inactive | inactive | inactive | inactive |  |  | inactive |  | inactive |  | inactive | inactive |
| Clc1ccc(C2(Cn3cncn3)CC(Br)CO2)c(Cl)c1 (stereo not drawn) | inactive | inactive | inactive | inactive | inactive | inactive |  | inactive | inactive | inactive |  |  | inactive | inactive |  |
| O=[Se]=O | inactive | inactive | inactive | inactive | inactive |  |  | inactive |  | inactive | inactive | inactive | inactive | inactive | inactive |
| CC[C@H]1C[C@H]2[C@@H]3CCC4=CC(=O)CC[C@@H]4[C@H]3CC[C@]2(C)[C@H]1O | inactive | inactive | inactive | inactive | inactive | inactive |  |  | inactive | inactive | inactive | inactive | inactive | inactive |  |
| C[N+](C)(C)CCCl | inactive | inactive | inactive | inactive | inactive |  | inactive | inactive | inactive | inactive | inactive | inactive |  | inactive | inactive |
